Shown are actives, neighbours in structure and some others; about 2.9% of the full set was active somewhere.
a7 integrin act = activates integrin-mediated alleviation for muscular dystrophy | alpha7betagal myoblasts, beta-gal FDG fluorescence, 48 h | 0.064% of 350,000 active | Potency, µM (doses to about 38.3 µM), for inactives: top-dose activation, actives largely listed as activators | AID 624291; active = well fitted activation curve with a large enough effect; inconclusive = small, poorly fitted or top-dose-only effect; inactive = no such curve, though single readings can be large or run the other way;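 note: potency is the fitted concentration of half-maximal effect; 100% = response of the positive control SU9516; nearly all actives have a fitted effect of over 60% in size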
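Alpha7betagal+/- myoblasts (passage 13) were plated 16-24 hr, then exposed to compounds (1:260 dilution of DMSO stock) for 48 hours at 37C. After MPER lysis, β-galactosidase reporter activity was read as FDG fluorescence (ex 480/em 540) after 30 minutes.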
D3 ag = activates the human D3 dopamine receptor. D3R DiscoveRx beta-arrestin cells, luminescence, 90 min. max activation, %. 0.58% of 410,000 active. AID 652048; in the data active = max activation above about 30%; note: 0% is about no effect
Target sequence (P35462 whole entry, looked up): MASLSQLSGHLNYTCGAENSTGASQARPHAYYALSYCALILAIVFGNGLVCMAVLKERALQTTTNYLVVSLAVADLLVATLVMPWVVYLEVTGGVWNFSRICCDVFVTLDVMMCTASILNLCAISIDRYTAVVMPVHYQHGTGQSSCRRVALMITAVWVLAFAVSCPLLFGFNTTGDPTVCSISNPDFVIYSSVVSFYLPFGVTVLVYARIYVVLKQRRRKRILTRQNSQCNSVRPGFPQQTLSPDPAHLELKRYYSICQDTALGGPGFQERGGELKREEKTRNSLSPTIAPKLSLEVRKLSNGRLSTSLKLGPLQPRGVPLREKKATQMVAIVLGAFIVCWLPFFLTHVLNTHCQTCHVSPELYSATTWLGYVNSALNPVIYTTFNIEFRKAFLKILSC
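Agonist-mode cell screen: cells plated at 1500/well and incubated overnight at 37 °C, then exposed to library compounds for 90 min at 37 °C. Detection reagent was added for 30–60 min at room temperature, and luminescence was read.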
D3 antag = blocks the human D3 dopamine receptor; P35462; D3R cells, DiscoveRx beta-arrestin luminescence, antagonist mode; active compounds read low; max response, negative = inhibition, %; 2.5% of 360,000 active; AID 652054; in the data active = max response below about -50%; inconclusive = no clear call, values can overlap the other calls; note: % is set by controls: 0 for no effect and ±100 for the full control effect
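Cells plated overnight at 1500 cells/well, then exposed to library compounds with dopamine controls for 90 minutes at 37 degrees C. DiscoveRx reagent added for 30–60 minutes at room temperature; luminescence read, quantitative HTS format.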
Active calls of the source: *; ? = inconclusive; . = not tested or not shown; ! = repeats disagree.

SMILES	a7 integrin act	D3 ag	D3 antag
Cn1nnc(NC(=S)NC(=O)c2ccco2)n1	22%	-17	-72*
O=c1[nH]ncc(N2CCN(Cc3ccccc3)CC2)c1Cl	-8%	-15	-71*
CC(C)(c1cc(Cl)c(O)c(CN2CCOCC2)c1)c1cc(Cl)c(O)c(CN2CCOCC2)c1	5%	-7	-25
COc1ccc(OC)c(S(=O)(=O)N2CCC3(CC2)OCCN3S(=O)(=O)c2ccccc2)c1	-3%	4	18
CCC(Sc1nc(-c2ccccc2)c(C#N)c(=O)[nH]1)C(=O)Nc1nnc(C)s1 (stereo not given)	22%	2	?
Cn1c(-c2ccsc2)c(-c2cccs2)c2cc(-c3ccc4cc[nH]c4c3)ccc21	29%	6	74
OCCC1CN(Cc2nc(-c3ccccc3)cs2)CCN1C1CCCC1 (stereo not given)	-22%	-17	-6
Cn1c(=O)c2cc(S(=O)(=O)NCCC(=O)NC3CCCCCC3)ccc2n(C)c1=O	-7%	6	22
COC(=O)COc1ccc(S(=O)(=O)Nc2ccccc2SC)cc1	5%	1	-2
CC(=O)Nc1ccc(-n2c(=O)c3ccccc3c3ccccc3c2=O)cc1	-10%	-13	-88*
COc1cc(CN(C)CCc2ccccn2)cc(OC)c1OC	-2%	-6	15
COc1ccc(C)c2sc(N(Cc3cccnc3)C(C)=O)nc12	.	2	.
CCC(C)NC(=O)c1ccc(CSCc2cccc(F)c2)o1 (stereo not given)	3%	3	15
O=C(NCC(c1ccco1)N1CCCC1)c1cccc(NS(=O)(=O)c2ccccc2)c1 (stereo not given)	-4%	-9	-23
CS(=O)(=O)Nc1ccccc1C(=O)OCc1cc(=O)n2nc(C3CCCCC3)sc2n1	.	-2	.
CCN(CC)c1ccc2c(C)c(CN3CCOCC3)c(=O)oc2c1	-22%	-6	-75*
CCOC(=O)C1(C)CCN1C(=O)c1csnn1 (stereo not given)	.	7	1
COc1cccc(/C=N/Nc2ncnc(Cl)c2N)c1O	-15%	12	10
Cc1ccc(Cl)cc1N1CCN(C(=O)c2ccc3c(Cl)c4c(nc3c2)CCCC4)CC1	.	2	.
Fc1ccc(-n2nnnc2-c2cnc(-c3cccs3)nc2C(F)(F)F)cc1	-55%	44*	0
O=C(CCc1ccc(O)c(O)c1)NNC(=S)Nc1ccc(Br)cc1Cl	9%	37*	?
CCc1ccc(S(=O)(=O)/N=C2\C=C(NS(=O)(=O)c3ccccc3)C(=O)c3ccccc32)cc1	-29%	-13	?
Cc1cccc(-c2ccc3[nH]c4c(c3c2)CCN2C[C@@H]([C@H](C)O)[C@@H](N(C)C(=O)NC3CCCCC3)C[C@@H]42)c1	-60%	-8	-19
OC[C@@H]1CN(CCN2CCOCC2)C[C@H](n2cnc3c(NC4CCCC4)ncnc32)O1	.	-10	-51*
O=C(NC(=S)Nc1ccc(-c2ccccc2)cc1)c1ccccc1	-40%	-11	-23
SMILES	a7 integrin act	D3 ag	D3 antag
Cc1cc[n+](CC(=O)Nc2cc(C(F)(F)F)ccc2Cl)cc1	1%	-33	-192*
COc1ccc(CNc2nc3ccccc3n2C)c(OC)c1	11%	-2	-16
CC(C)CC(=O)N1CCC(N2CCN(c3ccccc3)CC2)CC1	-21%	14	?
COC(=O)c1sccc1NC(=O)CSc1ccccc1NS(=O)(=O)c1ccccc1Cl	21%	6	-28
CCCCOc1ccc(C(=O)N2CCNC(=O)C2CC(=O)OC(C)C)cc1 (stereo not given)	20%	10	-1
Cn1c(Cn2nnc3ccccc32)nnc1SCC(=O)N1CCc2ccccc21	2%	4	16
COc1ccccc1NS(=O)(=O)c1cccc(-n2c(O)c(C=Nc3ccccc3C(=O)O)c3ccccc3c2=O)c1	-50%	62*	98
O=C(Nc1ccc2c(c1)C(=O)N(c1ccccc1)C2=O)c1cccs1	2%	-4	-13
O=C(NCCN1CCCCC1)Nc1cccc(C(F)(F)F)c1	15%	-12	-58*
O=C(c1ccc(CN2CCc3ccccc3C2)cc1)N1CCN(c2ccccc2)CC1	-15%	0	-62*
